Data as given in the supplement of paper PMC11732987, “Enantioselective OTUD7B fragment discovery through chemoproteomics screening and high-throughput optimisation” (Communications Chemistry, 2025).

Tests used:
Assay in all cases: log2 ratio of Biotin-Ahx-Ub-VS probe labelling (fragment/DMSO); higher = less target engagement (more negative = stronger competition), active = hit call of the paper (q ≤ 0.05, log2 ratio ≤ -1)
Settings in all cases: compound concentration: 200 uM; treatment time: 3 h
OTUD6B = target: T1, OTUD6B (UniProt Q8N6M0)
T1 sequence (whole entry): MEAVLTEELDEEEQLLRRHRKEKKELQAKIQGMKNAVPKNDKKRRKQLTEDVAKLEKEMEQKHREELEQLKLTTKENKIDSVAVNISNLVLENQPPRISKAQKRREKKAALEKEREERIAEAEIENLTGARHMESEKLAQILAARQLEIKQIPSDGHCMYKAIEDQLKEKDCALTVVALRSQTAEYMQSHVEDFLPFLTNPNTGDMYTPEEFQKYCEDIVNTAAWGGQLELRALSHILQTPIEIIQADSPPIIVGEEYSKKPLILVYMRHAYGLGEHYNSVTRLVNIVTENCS
Procedure, shortened: (§1)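 HEK293T lysate (495 µg per sample, in Tris/CHAPS/IGEPAL buffer with protease inhibitors) was exposed in triplicate for 3 h to fragment at 200 µM or to vehicle, then to Biotin-Ahx-Ub-VS at 0.5 µM final for 1 h. Labelled DUBs were enriched on NeutrAvidin, digested with LysC and trypsin, and analysed by diaPASEF LC-MS/MS. Spectronaut label-free quantities were normalised to the global median, and values are average log2 ratios of fragment over vehicle from an unpaired t-test. Only proteins with ≥2 unique peptides were used.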

OTUD7B = target: T2, OTUD7B (UniProt Q6GQQ9)
T2 sequence (whole entry): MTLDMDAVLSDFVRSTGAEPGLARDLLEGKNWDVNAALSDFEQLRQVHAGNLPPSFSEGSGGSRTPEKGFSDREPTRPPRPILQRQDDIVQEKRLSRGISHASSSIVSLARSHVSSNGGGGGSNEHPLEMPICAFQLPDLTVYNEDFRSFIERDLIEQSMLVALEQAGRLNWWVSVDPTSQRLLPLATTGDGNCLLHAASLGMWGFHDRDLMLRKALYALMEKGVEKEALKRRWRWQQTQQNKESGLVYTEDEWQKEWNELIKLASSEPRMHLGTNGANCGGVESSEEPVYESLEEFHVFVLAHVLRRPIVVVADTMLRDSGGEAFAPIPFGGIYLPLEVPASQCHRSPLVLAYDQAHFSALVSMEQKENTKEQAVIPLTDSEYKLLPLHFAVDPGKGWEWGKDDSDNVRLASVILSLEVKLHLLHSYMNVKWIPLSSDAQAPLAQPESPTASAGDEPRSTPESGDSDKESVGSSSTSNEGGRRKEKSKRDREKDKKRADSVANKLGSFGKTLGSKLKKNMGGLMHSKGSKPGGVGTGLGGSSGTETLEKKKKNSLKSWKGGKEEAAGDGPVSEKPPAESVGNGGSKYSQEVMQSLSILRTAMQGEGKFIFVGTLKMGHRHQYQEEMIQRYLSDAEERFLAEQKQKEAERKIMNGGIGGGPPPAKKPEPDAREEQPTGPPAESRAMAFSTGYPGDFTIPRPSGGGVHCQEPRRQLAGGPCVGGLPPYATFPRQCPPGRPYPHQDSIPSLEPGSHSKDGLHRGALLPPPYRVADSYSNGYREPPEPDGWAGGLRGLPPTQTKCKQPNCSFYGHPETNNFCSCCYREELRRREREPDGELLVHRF
Procedure, shortened: as §1

PRPF8 = PRPF8 (UniProt Q6P2Q9)
Procedure, shortened: as §1

PSMD7 = target: T3, PSMD7 (UniProt P51665)
T3 sequence (whole entry): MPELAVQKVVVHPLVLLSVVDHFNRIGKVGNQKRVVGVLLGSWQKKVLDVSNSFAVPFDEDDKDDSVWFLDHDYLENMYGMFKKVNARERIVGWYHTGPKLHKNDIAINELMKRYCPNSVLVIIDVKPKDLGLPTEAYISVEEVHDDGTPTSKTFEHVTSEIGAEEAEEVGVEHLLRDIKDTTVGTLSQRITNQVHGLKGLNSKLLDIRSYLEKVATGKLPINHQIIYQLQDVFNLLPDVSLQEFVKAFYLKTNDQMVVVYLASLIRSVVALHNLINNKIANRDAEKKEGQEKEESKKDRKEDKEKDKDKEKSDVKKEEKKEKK
Procedure, shortened: as §1

UCHL1 = UCHL1 (UniProt P09936)
Sequence of UCHL1 (P09936 whole entry, looked up): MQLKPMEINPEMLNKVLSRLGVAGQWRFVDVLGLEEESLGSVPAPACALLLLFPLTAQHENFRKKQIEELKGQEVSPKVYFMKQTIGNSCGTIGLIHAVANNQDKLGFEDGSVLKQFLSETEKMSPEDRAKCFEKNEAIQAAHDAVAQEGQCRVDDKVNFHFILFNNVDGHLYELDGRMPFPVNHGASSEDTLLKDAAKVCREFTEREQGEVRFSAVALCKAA
Procedure, shortened: as §1

UCHL3 = target: T4, UCHL3 (UniProt P15374)
T4 sequence (whole entry): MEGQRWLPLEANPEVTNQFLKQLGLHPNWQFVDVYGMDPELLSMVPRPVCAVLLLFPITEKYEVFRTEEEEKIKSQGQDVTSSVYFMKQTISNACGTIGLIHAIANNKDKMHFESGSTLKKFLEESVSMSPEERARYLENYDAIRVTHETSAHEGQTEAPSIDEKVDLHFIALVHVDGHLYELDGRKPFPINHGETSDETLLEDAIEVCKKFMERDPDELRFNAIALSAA
Procedure, shortened: as §1

UCHL5 = target: T5, UCHL5 (UniProt Q9Y5K5)
T5 sequence (whole entry): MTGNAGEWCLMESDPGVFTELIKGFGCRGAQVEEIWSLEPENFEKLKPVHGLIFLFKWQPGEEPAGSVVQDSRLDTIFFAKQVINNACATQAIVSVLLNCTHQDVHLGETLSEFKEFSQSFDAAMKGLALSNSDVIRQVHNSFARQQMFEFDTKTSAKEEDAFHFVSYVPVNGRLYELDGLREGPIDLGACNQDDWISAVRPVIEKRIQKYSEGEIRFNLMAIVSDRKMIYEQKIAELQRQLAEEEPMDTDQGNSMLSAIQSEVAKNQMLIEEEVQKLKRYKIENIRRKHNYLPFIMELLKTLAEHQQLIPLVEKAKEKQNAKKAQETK
Procedure, shortened: as §1

USP10 = USP10 (UniProt Q14694)
Sequence of USP10 (Q14694 whole entry): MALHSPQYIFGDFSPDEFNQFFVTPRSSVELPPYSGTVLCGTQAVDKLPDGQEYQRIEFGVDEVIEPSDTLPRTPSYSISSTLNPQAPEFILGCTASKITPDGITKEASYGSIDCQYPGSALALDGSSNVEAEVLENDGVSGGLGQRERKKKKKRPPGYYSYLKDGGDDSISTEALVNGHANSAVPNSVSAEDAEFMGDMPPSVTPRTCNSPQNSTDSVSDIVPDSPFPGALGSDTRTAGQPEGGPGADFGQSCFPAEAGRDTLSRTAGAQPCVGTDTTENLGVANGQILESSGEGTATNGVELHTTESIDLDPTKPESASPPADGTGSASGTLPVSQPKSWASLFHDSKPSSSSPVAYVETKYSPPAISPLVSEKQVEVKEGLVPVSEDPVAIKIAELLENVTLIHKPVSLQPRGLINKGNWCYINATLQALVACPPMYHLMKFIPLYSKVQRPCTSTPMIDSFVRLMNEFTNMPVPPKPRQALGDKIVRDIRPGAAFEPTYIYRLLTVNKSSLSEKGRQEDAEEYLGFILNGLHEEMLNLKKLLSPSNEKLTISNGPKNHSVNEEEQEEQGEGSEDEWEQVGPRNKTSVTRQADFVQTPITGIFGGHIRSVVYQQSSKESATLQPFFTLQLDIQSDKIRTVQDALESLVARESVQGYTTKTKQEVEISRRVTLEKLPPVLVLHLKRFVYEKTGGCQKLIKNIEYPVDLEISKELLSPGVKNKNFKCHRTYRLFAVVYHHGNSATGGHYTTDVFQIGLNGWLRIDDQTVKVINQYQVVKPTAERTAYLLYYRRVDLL
Procedure, shortened: as §1

USP15 = target: T6, USP15 (UniProt Q9Y4E8)
T6 sequence (whole entry): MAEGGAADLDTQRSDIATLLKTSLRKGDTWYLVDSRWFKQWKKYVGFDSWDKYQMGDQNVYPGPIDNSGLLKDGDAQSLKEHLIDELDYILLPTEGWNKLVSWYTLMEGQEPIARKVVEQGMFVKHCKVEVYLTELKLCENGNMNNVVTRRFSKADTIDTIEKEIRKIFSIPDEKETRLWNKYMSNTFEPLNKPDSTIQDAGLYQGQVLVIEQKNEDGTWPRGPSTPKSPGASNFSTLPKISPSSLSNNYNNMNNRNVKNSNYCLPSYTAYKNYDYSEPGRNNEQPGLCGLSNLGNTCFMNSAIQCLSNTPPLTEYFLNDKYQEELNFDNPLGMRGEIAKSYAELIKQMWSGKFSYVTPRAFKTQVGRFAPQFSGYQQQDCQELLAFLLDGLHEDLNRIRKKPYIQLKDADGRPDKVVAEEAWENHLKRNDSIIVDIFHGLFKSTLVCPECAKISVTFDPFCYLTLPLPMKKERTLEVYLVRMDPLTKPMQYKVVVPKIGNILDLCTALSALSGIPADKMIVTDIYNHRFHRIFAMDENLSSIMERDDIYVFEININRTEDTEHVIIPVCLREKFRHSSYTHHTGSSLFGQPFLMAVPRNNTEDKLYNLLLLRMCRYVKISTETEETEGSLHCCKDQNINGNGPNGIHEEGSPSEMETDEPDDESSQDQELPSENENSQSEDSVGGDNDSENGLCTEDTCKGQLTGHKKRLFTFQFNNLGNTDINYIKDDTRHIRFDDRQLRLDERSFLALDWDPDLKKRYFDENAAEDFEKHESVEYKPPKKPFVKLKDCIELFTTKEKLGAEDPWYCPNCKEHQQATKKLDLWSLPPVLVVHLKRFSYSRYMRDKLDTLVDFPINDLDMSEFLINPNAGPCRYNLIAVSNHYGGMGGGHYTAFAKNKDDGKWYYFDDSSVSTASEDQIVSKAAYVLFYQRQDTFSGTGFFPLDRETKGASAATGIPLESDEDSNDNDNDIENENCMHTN
Procedure, shortened: as §1

USP16 = USP16 (UniProt Q9Y5T5)
Sequence of USP16 (Q9Y5T5 whole entry, looked up): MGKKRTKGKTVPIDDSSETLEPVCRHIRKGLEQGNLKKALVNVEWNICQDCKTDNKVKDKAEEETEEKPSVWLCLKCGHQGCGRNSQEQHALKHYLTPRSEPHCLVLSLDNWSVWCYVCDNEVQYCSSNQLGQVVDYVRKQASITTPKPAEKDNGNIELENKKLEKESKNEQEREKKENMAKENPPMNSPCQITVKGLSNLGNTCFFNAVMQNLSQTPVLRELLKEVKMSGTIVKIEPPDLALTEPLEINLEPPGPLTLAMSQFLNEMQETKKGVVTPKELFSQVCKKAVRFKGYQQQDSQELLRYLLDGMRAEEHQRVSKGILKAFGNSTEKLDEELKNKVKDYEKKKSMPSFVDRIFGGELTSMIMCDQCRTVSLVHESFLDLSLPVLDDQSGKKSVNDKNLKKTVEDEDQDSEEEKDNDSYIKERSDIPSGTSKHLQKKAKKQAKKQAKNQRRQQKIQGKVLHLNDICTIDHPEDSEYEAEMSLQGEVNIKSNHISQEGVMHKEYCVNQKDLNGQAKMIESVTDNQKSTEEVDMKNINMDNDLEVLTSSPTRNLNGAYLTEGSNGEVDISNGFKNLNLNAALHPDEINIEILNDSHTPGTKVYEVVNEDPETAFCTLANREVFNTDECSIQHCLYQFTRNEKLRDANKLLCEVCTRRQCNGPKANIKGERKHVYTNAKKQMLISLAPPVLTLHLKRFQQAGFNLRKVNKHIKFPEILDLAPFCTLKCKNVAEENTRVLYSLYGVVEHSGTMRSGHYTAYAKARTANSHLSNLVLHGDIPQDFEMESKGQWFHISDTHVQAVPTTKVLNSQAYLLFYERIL
Procedure, shortened: as §1

Measured: log2 ratio of Biotin-Ahx-Ub-VS probe labelling

Cc1n[nH]c(=O)c2c(NC(=O)CCl)oc(C)c12
inactive: OTUD6B 0.111 | OTUD7B -0.365 | PRPF8 0.175 | PSMD7 0.0225 | UCHL1 -0.344 | UCHL3 0.303 | UCHL5 -0.0452 | USP10 -0.0909 | USP15 -0.014 | USP16 -0.0991
